Assay outcomes as filed in PubChem.
TMEM16A inh – inhibitors of mouse TMEM16A calcium-activated chloride channel | normalized B-score (activity score, 25-100; higher = stronger inhibition) at 10 µM | AID 588511 | HEK293 TMEM16A/YFP iodide influx fluorescence, ionomycin | Q8BHY3 | 1.2% of 310,000 active;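 active means ratio plate-corrected score three or more library SD toward inhibition, starting fluorescence score within five deviations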;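 further: score derived from kinetic fluorescence span divided by baseline fluorescence per well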
CHT allo act – allosterically activates the human high affinity choline transporter | Q9GZV3 | CHT-expressing cells, membrane potential dye, choline EC20; hits give high values; LV-AA mutant CHT in HEK293 cells | AID 488977 | B-score at 10 µM | 0.49% of 310,000 active;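 active means initial fluorescence not abnormally high and integrated response B-score, plate-corrected, over 3 SD above library mean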
CHT block – human CHT choline transport inhibition; Q9GZV3; CHT-expressing cells, membrane potential dye, choline response; hits give low values; B-score at 10 µM; 0.86% of 310,000 active; AID 488975;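 active means B-score over 3 SD under the library average, and starting fluorescence ratio not unusually high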;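 further: choline stimulus applied at its EC90 after an EC20 pre-addition; B-score computed on integrated fluorescence ratio after choline addition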
TMEM16A act – activators or potentiators of mouse TMEM16A chloride channel; Q8BHY3; HEK293 TMEM16A/YFP-H148Q/I152L, iodide quench fluorescence; hits give low values; B-score at 10 µM; 0.3% of 340,000 active; AID 623877;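 active means fluorescence-ratio B-score plate-corrected deviation score at least 3 library SD below zero, with starting fluorescence score within 5 deviations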;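 further: channel opened by trigger with iodide after compound preincubation; score built on the fluorescence ratio of max minus min over baseline; more negative score means more quench and so TMEM16A activation or potentiation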
An asterisk follows results filed as active; i = inactive; / = not tested or not shown. Compounds with a hit are over-represented: about 2.3% of the library has one in this group of screens.

SMILES	TMEM16A inh	CHT allo act	CHT block	TMEM16A act
COc1ccc(-c2cc(N)n(S(=O)(=O)c3c(F)c(F)c(F)c(F)c3F)n2)cc1OC	100*	i	-7.7*	i
CC1=NOC(=O)/C1=C/c1ccc(-c2ccc(Cl)cc2)o1	i	i	i	i
CCn1c(SCC(=O)Nc2ccc(C(=O)OC)cc2)nnc1-c1cccs1	i	i	i	i
CCCc1cc(C(=O)Nc2ccc(C(=O)c3ccc(C)cc3)cc2)n(C)n1	100*	i	i	i
O=S(=O)(c1ccc(Cl)s1)N1CCN(C/C=C/c2ccccc2)CC1	i	i	i	-6.97*
CC(=O)O[C@H]1C[C@@H]2CC[C@@H]3[C@H](CC[C@@]4(C)[C@H]3C[C@H]([N+]3(C)CCCCC3)[C@@H]4OC(C)=O)[C@@]2(C)C[C@@H]1[N+]1(C)CCCCC1	i	i	i	i
O=C(Nc1ccccc1C(=O)N1CCN(c2cccc(Cl)c2)CC1)C1=CSCCO1	i	i	i	-28.1*
Cc1ccccc1N1CCN(Cc2ccc(Br)o2)CC1	i	i	i	i
NC(=O)C1=C(c2ccccc2)c2ccccc2C1=O	/	/	/	-6.31*
O=S(=O)(Nc1ccc(-c2ccc(N3CCOCC3)nn2)cc1)c1ccc(Cl)c(Cl)c1	25*	i	i	i
CC(C)(C)C1CCC(C(=O)OCC(=O)N2CCN(C(=O)c3ccco3)CC2)CC1 (centres undefined)	i	i	i	i
CCOC(=O)c1c(C)[nH]c(C(=O)CN(C)CC(=O)Nc2ccccc2C(F)(F)F)c1C	/	/	/	i
O=C(c1cc(-c2ccccc2Cl)nc2ccc(Br)cc12)N1CCN(c2ccccn2)CC1	25*	i	i	i
Cc1cccc2sc(NNC(=O)c3ccc(S(=O)(=O)N4CCCC(C)C4)cc3)nc12 (centres undefined)	25*	i	i	i
Cc1cc(C)c(N2CCN(S(=O)(=O)N3CCCCCC3)CC2)c(C)c1	25*	i	i	-21.6*
CC(C)[C@H](NC(=O)c1ccco1)C(=O)OCC(=O)Nc1cccc(F)c1	i	i	i	-40.7*
C=CCNc1nc(N2CCOCC2)c(C#N)c2c1CN(C)CC2	i	i	i	i
COC(=O)C1=C(N)Oc2cc(C)n(Cc3cccnc3)c(=O)c2C1c1ccccc1OC (centres undefined)	i	i	i	i
Cc1ccc(NC2CCCN(C(=O)c3cccc4nccnc34)C2)cc1C (centres undefined)	i	i	i	i
Cc1csc(NC(=O)c2ccc(OCC3CCCO3)cc2)n1 (centres undefined)	i	i	i	i
O=C(NCc1ccc(F)cc1)C1CC(=O)N(C2CCCCCCC2)C1 (centres undefined)	i	i	i	i
Nc1ccn(Cc2ccccc2)n1	i	i	i	i
Cc1ccc(CNC(=O)Cn2cnc3c(OCc4ccccc4)ncnc32)o1	/	/	/	i
COc1cc(F)c(C2=CC(=O)C[C@H](c3ccc(F)cc3)C2)cc1F	/	/	/	i
O=S(=O)(c1ccccc1)C1Cc2ccccc2C1Cl (centres undefined)	i	i	i	i
SMILES	TMEM16A inh	CHT allo act	CHT block	TMEM16A act
COc1ccc(-c2csc(Nc3ccccn3)n2)cc1OC	25*	i	i	i
COc1ccc(NC(=O)c2cc(-c3ccncc3)nc3ccc(Br)cc23)cc1OC	100*	i	i	i
Cc1cccc(C)c1NC(=O)CCCn1nc(C)c2c(C)n(-c3ccccc3)nc2c1=O	i	i	i	i
CN(C)CC(CCC(CN(C)C)C(=O)c1ccccc1)C(=O)c1ccccc1 (centres undefined)	/	/	/	-9.5*
O=C(CN1CCOCC1)Nc1ncc(Cc2cccc3ccccc23)s1	25*	i	i	i
O=C(CNC(=O)c1ccc(Cl)cc1Cl)OCn1nnc2ccccc2c1=O	i	i	i	i
CC(C)N=c1scc(-c2ccco2)n1/N=C/c1ccc(O)c(O)c1	100*	i	i	i
Cc1ccc(S(=O)(=O)c2ccc(Cl)cc2)cc1S(=O)(=O)N1CCOCC1	25*	i	i	i
CC(C)(CO)Cc1cc(C(C)(C)C)c(O)c(C(C)(C)C)c1	i	i	i	i
COc1ccc(C(C(=O)NC2CCCC2)N(C(=O)c2csnn2)C2CCCC2)cc1 (centres undefined)	i	i	i	i
COc1cc(/C=C(\C#N)c2ccccn2)ccc1OCc1ccc(Cl)cc1	i	i	i	i
